Assay outcomes (PubChem BioAssay)
The list is not random: actives were taken first. Their share in the collection is about 0.93%.
LAP4 TOR yeast: yeast TOR pathway LAP4-GFP modulation; S. cerevisiae LAP4-GFP multiplex, flow cytometry GFP, 3 h; median GFP as percent of DMSO wells; GFP response vs DMSO, % at 10 µM; actives 0.34% (n = 320,000);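 active = GFP response vs DMSO above a set limit, about the screen mean plus 3 SD, cut at about 150% in these data; inconclusive = under 70 cell events counted for the yeast strain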
MEP2-GFP yeast: yeast TOR pathway MEP2-GFP modulation; AID 2016; GFP response vs DMSO, % at 10 µM; S. cerevisiae MEP2-GFP strain, flow cytometry GFP, 3 h; 100% = DMSO control level; actives 0.51% (n = 330,000);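 active = GFP response versus DMSO above a set limit, roughly screen mean plus 3 SD, cut at about 180% in these data; inconclusive = fewer than 70 cells counted for a yeast strain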;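 note: median GFP fluorescence of the barcode-gated MEP2-GFP cells per well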
CIT2-GFP yeast: modulators of TOR pathway CIT2-GFP in S. cerevisiae; S. cerevisiae CIT2-GFP strain, flow cytometry, 3 h; 100 means same as DMSO wells; GFP response vs DMSO, % at 10 µM; actives 0.065% (n = 320,000);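 active = GFP response relative to DMSO above a set limit, near the screen mean plus 3 SD, cut at about 150% in these data; inconclusive = Fewer than 70 cells measured for a yeast strain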;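 note: ratio of well median GFP fluorescence to mean of DMSO wells on the plate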
AGP1 TOR yeast: modulators of TOR pathway AGP1-GFP in S. cerevisiae | S. cerevisiae AGP1-GFP multiplex flow cytometry, 3 h; GFP as percent of DMSO wells | GFP response vs DMSO, % at 10 µM | actives 0.02% (n = 320,000) | AID 2066;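 active = GFP response relative to DMSO above a set limit, near screen average plus 3 SD, cut at about 150% in these data; inconclusive = fewer than 70 cells counted for the yeast strain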;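 note: median GFP channel fluorescence of the gated AGP1 strain per well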
RPL19A TOR yeast: modulators of TOR pathway RPL19A-GFP in S. cerevisiae | AID 2025 | S. cerevisiae RPL19A-GFP strain, flow cytometry, 3 h; hits give low values | percent response vs DMSO, % at 10 µM | actives 0.3% (n = 330,000);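 active = percent response vs DMSO below 50%; inconclusive = fewer than 70 events counted for the yeast strain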;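 note: median channel GFP fluorescence of the barcoded RPL19A-GFP strain; ratio of sample median GFP to plate DMSO average so 100% = DMSO; lower means less RPL19A-GFP as with rapamycin TOR inhibition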
* = called active by the depositor; u = inconclusive; x = no result shown; ! = a repeat was not active; [ ] = dose if it differs, or a comment.

SMILES	LAP4 TOR yeast	MEP2-GFP yeast	CIT2-GFP yeast	AGP1 TOR yeast	RPL19A TOR yeast
COc1ccc(-c2cn(Cc3ccc4ccccc4c3)nn2)cc1	128.0	79.3	90.3	77.9	86.1
O=C(Nn1cnnc1)c1cc(Br)ccc1Cl	97.5	103.9	95.3	96.2	98.5
COc1ccc(NC(=O)c2ccc(OCc3c(C)noc3C)c(OC)c2)cn1	72.0	189.9*[may fluoresce violet]	u	u	52.8
N=c1c(C(=O)NCCN2CCOCC2)cc2c(=O)n3ccccc3nc2n1CCc1ccccc1	76.8	251.2*[may fluoresce violet]	u	u	13.6*[may fluoresce violet]
CCOc1cc(CNCC2CCCN2CC)cc(Cl)c1OC (stereo not given)	93.5	222.9*[may fluoresce violet]	u	25.6	44.5*[may fluoresce violet]
O=S1(=O)N=C2CCCCCN2C(c2ccc(F)cc2)N1 (stereo not given)	104.8	191.9*[may fluoresce violet]	u	u	17.2*[may fluoresce violet]
Cc1oc2c(CN3CCCCC3C)c(O)ccc2c(=O)c1-c1ccc(Br)cc1 (stereo not given)	110.8	119.9	113.4	115.7	122.9
CC(C)C(NC(=O)C1CC(=O)N(Cc2ccccc2)C1)c1nc2ccccc2[nH]1 (stereo not given)	97.4	109.5	109.6	100.2	103.4
Cc1ccc(-c2nnc(NC(=O)c3ccc([N+](=O)[O-])o3)o2)c(C)c1	150.4*	122.4	90.6	79.0	99.2
Cc1ccc(C)c(-n2c(Cc3cc(=O)[nH]c(=O)[nH]3)nnc2SCC(=O)NCC2CCCO2)c1 (stereo not given)	73.6	233.9*[may fluoresce violet]	u	u	23.1*[may fluoresce violet]
C#CCOCCOCCOCCNc1nc(N2CCN(C(=O)CCCCCCCCCCNC(=O)[C@H]([C@@H](C)CC)n3cc(CCCCN=C(N)N)nn3)CC2)nc(N2CCN(C(=O)CCCCCCCCCCNC(=O)[C@H](CCCCN)n3cc(C[C@@H](C)CC)nn3)CC2)n1	187.0*	102.2	102.3	96.4	74.5
COc1ccc(CCC(=O)Nc2ccc3c(c2)OCO3)cc1OC	95.3	106.8	97.5	94.3	101.2
CC(C)(C)OC(=O)N/N=C/c1cccn1-c1ccc([N+](=O)[O-])cc1	116.8	108.8	104.7	112.8	101.9
O=C(Nc1ccc(F)cc1F)C1CCCN1S(=O)(=O)c1ccc(-c2ccc(=O)[nH]n2)s1 (stereo not given)	48.1	253.1*[may fluoresce violet]	u	u	41.5*[may fluoresce violet]
COc1ccccc1OCCCCCc1c(C)n[nH]c1C	103.8	108.0	91.3	95.3	101.8
N=c1c(C(=O)NCc2ccc(F)cc2)cc2c(=O)n3ccccc3nc2n1CCCN1CCOCC1	97.6	235.1*[may fluoresce violet]	u	81.0	17.5*
Cc1ccc2nc3c(cc(C(=O)NCCCn4ccnc4)n3C)c(=O)n2c1	86.1	371.0*[may fluoresce violet]	x	78.2	39.4*[may fluoresce violet]
COc1ccc2c(c1)C(=O)N(c1ccccc1OC)C(=O)C2(C)C	114.6	101.7	91.2	99.3	94.2
CCCC(=O)Nc1ccc(Cl)c(NC(=O)c2cccnc2Cl)c1	85.2	91.8	88.1	90.3	92.7
COc1cc(/C=N/NC(=O)c2cc3c(ccc4ccccc43)o2)cc(OC)c1O	79.5	244.6*[may fluoresce violet]	u	u	18.5*[may fluoresce violet]
CC1CCCN(S(=O)(=O)c2ccc(NC(=O)CNC3CCCC3)cc2)C1 (stereo not given)	92.7	315.1*[may fluoresce violet]	u	13.9	63.3
CN(C)c1ccc(CNS(=O)(=O)c2csc(C(N)=O)c2)cc1	87.1	137.5	u	18.1	33.4*[may fluoresce violet]
CCOC(=O)c1c(O)c2cccc3c2n(c1=O)CC3	76.7	346.7*[may fluoresce violet]	u	u	31.6*[may fluoresce violet]
CCOc1ccc(Nc2ccc(C(=O)O)cc2[N+](=O)[O-])cc1	160.8*	114.5	70.3	89.9	98.4
Cc1ccc(NC(=O)/C(C#N)=C/c2ccc(C)s2)c(C)c1	114.6	467.7*[may fluoresce violet]	u	u	55.8
SMILES	LAP4 TOR yeast	MEP2-GFP yeast	CIT2-GFP yeast	AGP1 TOR yeast	RPL19A TOR yeast
O=C(NCCN1CCOCC1)c1c[nH]c2ccc(S(=O)(=O)N3CCOCC3)cc2c1=O	94.7	98.1	105.1	98.2	101.3
CCCCn1c(N)c(N(CC(C)C)C(=O)CCNC(=O)c2ccc(Br)cc2)c(=O)[nH]c1=O	110.2	108.1	103.9	114.4	105.1
Nc1cc(=O)[nH]c(SCC(=O)Nc2ccc(N3CCCCC3)cc2)n1	89.6	93.0	88.0	93.0	92.9
Cc1cc2c(cc1C)CSC(c1c(O)ccc3ccccc13)SC2	70.7	232.1*[may fluoresce violet]	u	u	62.3
CCOc1ccccc1NC(=S)N1CCC(NC(=O)c2ccco2)CC1	100.4	91.4	95.4	104.7	99.6
COc1ccccc1[C@@H]1C(c2cccc(Cl)c2)=NN(c2ccccc2)[C@H]1C(=O)N1CCOC1=O	91.2	152.7	u	20.0	83.6
COC(=O)CNC(=O)C(C)(C)Oc1ccc(Cl)cc1	x	95.6	97.2	91.0	91.0
O=C(O)c1c[nH]c2ccc(S(=O)(=O)N3CCOCC3)cc12	79.1	252.2*[may fluoresce violet]	u	u	15.3*[may fluoresce violet]
CCN(CC)C(=O)c1ccc2c3c(cccc13)C(=O)N(CCc1ccc(OC)c(OC)c1)C2=O	118.8	176.9*	102.6	98.2	103.6
Cc1ccccc1NC(=O)C1CCN(c2cc(-c3ccccc3)nc3ncnn23)CC1	61.4	256.5*[may fluoresce violet]	u	u	60.0
COc1ccc(OC)c(NC(=O)CSc2nccn2Cc2ccco2)c1	107.8	97.4	111.6	101.2	99.6
Cc1ccc(S(=O)(=O)N(CC(=O)N2CCOCC2)c2ccc(C(C)C)cc2)cc1	115.1	107.8	100.5	105.8	102.4
c1ccc(-c2n[nH]c(-c3ccccn3)n2)cc1	99.3	100.7	93.0	94.4	96.1
CCC(=O)OCCNc1cc(Sc2nc3ccccc3s2)c2nonc2c1[N+](=O)[O-]	258.9*	93.6	50.0	91.9	77.4
COC(=O)Cn1cc(/C=C/c2cc[n+](C)cc2)c2ccccc21	109.5	113.8	112.5	105.7	100.0
Cc1ccc(S(=O)(=O)CCC(=O)Nc2sccc2C#N)cc1	100.8	88.9	111.8	113.1	98.8
O=C(Nc1ccc(C(=O)O)cc1)/C(=C\C=C\c1ccccc1)NC(=O)c1ccccc1Br	66.6	97.7	83.5	85.2	111.8
CCN(CCCNC(=O)Cn1ncc2c([nH]c3ccc(C)cc32)c1=O)Cc1ccccc1	86.9	95.9	103.1	104.8	96.6
Fc1ccccc1N=C1NN=C(c2ccccc2)CS1	109.0	103.5	105.3	99.1	112.4
CCOC(=O)c1c(C)[nH]c(C)c1C(=O)COC(=O)/C=C/c1cccc(C(F)(F)F)c1	94.6	99.0	92.8	86.3	96.8
CC(Nc1cc(C)cc(C)c1)=[N+](C)CCNS(=O)(=O)c1ccc(Cl)cc1	101.0	108.2	152.1*[may fluoresce green]	114.5	91.6
O=C(NCc1ccco1)/C(=C\c1ccccc1)NC(=O)c1ccccc1	75.9	u	u	u	48.1*[may fluoresce violet]
O=C(OCC(=O)N1CCN(C(=O)c2ccco2)CC1)c1cn(-c2ccccc2)nc1-c1ccccc1	100.4	101.6	92.4	103.5	90.2
CCOc1ccc(S(=O)(=O)NCc2ccncc2)cc1	97.3	108.5	106.5	112.7	103.8
